# Assay results from the supplement of paper PMC8728848.
# This excerpt belongs to a sample that is enriched for the strongest signals.
# B1: EULS2 M1 (Oryza sativa) (protein)
# chain: MVYCRANPNYAMTARNGAVVLAPANPKDEYQHWIKDMRWSTSIKDEEGYPAFALVNKATGQAIKHSLGQSHPVRLVPYNPEVMDESVLWTESRDVGNGFRCIRMVNNIYLNFDAFHGDKYHGGVRDGTDIVLWKLCEGDNQRWKIQPYYILEQKLISEEDLNSAVDHHHHHH
# Experiments:
# Assay in all cases: glycan array binding signal (z-score within array); higher = stronger binding
# Conditions in all cases: glycan notation: IUPAC condensed, linker removed
# [1] = target: Fuc(a1-2)Gal(b1-3)GalNAc(a1-3)[Fuc(a1-2)]Gal(b1-4)Glc
# Outline: (§1)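 Glycan array binding is given as a within-array Z-score, which can be read as non-binding when negative. The arrays, 3228 of them, came from the Consortium for Functional Glycomics database and were retained only where the protein sequence was available. Z-scores were averaged across arrays of the same protein sequence at different concentrations or buffers and across linkers.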
# [2] = target: Fuc(a1-2)Gal(b1-3)GlcNAc(b1-3)Gal(b1-4)Glc
# Outline: as §1
# [3] = target: Fuc(a1-2)Gal(b1-3)GlcNAc(b1-3)[Gal(b1-4)GlcNAc(b1-6)]Gal(b1-4)Glc
# Outline: as §1
# [4] = target: Fuc(a1-2)Gal(b1-4)GlcNAc(b1-3)[Fuc(a1-2)Gal(b1-4)GlcNAc(b1-6)]GalNAc
# Outline: as §1
# [5] = target: Fuc(a1-2)Gal(b1-4)[Fuc(a1-3)]GlcNAc
# Outline: as §1
# Fuc(a1-2)Gal6S(b1-4)Glc = target: Fuc(a1-2)Gal6S(b1-4)Glc
# Outline: as §1
# [6] = target: Fuc(a1-2)[Gal(a1-3)]Gal(b1-3)GlcNAc
# Outline: as §1
# [7] = target: Fuc(a1-2)[Gal(a1-3)]Gal(b1-4)GlcNAc
# Outline: as §1
# [8] = target: Fuc(a1-2)[GalNAc(a1-3)]Gal(b1-3)GlcNAc(b1-2)Man(a1-3)[Fuc(a1-2)[GalNAc(a1-3)]Gal(b1-3)GlcNAc(b1-2)Man(a1-6)]Man(b1-4)GlcNAc(b1-4)GlcNAc
# Outline: as §1
# [9] = target: Fuc(a1-2)[GalNAc(a1-3)]Gal(b1-4)GlcNAc(b1-2)Man
# Outline: as §1
# Gal(a1-3)Gal(b1-3)GlcNAc = target: Gal(a1-3)Gal(b1-3)GlcNAc
# Outline: as §1
# [10] = target: Gal(a1-3)Gal(b1-3)GlcNAc(b1-2)Man
# Outline: as §1
# [11] = target: Gal(a1-3)Gal(b1-4)GlcNAc(b1-2)Man(a1-3)[Gal(a1-3)Gal(b1-4)GlcNAc(b1-2)Man(a1-6)]Man(b1-4)GlcNAc(b1-4)GlcNAc
# Outline: as §1
# [12] = target: Gal(b1-3)GlcNAc(b1-3)Gal(b1-3)GlcNAc
# Outline: as §1
# [13] = target: Gal(b1-3)[Fuc(a1-4)]GlcNAc(b1-2)Man
# Outline: as §1
# [14] = target: Gal(b1-3)[Fuc(a1-4)]GlcNAc(b1-2)Man(a1-3)[Gal(b1-3)[Fuc(a1-4)]GlcNAc(b1-2)Man(a1-6)]Man(b1-4)GlcNAc(b1-4)[Fuc(a1-6)]GlcNAc
# Outline: as §1
# [15] = target: Gal(b1-3)[Fuc(a1-4)]GlcNAc(b1-3)Gal(b1-3)[Fuc(a1-4)]GlcNAc
# Outline: as §1
# [16] = target: Gal(b1-3)[Neu5Ac(a2-6)]GalNAc
# Outline: as §1
# [17] = target: Gal(b1-4)GlcNAc(b1-2)Man(a1-3)[Gal(b1-4)GlcNAc(b1-2)Man(a1-6)]Man(b1-4)GlcNAc(b1-4)GlcNAc
# Outline: as §1
# [18] = target: Gal(b1-4)GlcNAc(b1-2)Man(a1-3)[GlcNAc(b1-4)][Gal(b1-4)GlcNAc(b1-2)Man(a1-6)]Man(b1-4)GlcNAc(b1-4)GlcNAc
# Outline: as §1
# [19] = target: Gal(b1-4)GlcNAc(b1-2)[Gal(b1-4)GlcNAc(b1-4)]Man(a1-3)[Gal(b1-4)GlcNAc(b1-2)[Gal(b1-4)GlcNAc(b1-6)]Man(a1-6)]Man(b1-4)GlcNAc(b1-4)GlcNAc
# Outline: as §1
# [20] = target: Gal(b1-4)GlcNAc(b1-2)[Gal(b1-4)GlcNAc(b1-4)]Man(a1-3)[GlcNAc(b1-4)][Gal(b1-4)GlcNAc(b1-2)Man(a1-6)]Man(b1-4)GlcNAc(b1-4)GlcNAc
# Outline: as §1
# [21] = target: Gal(b1-4)GlcNAc(b1-3)Gal(b1-3)GlcNAc
# Outline: as §1
# [22] = target: Gal(b1-4)GlcNAc(b1-3)Gal(b1-4)GlcNAc(b1-3)Gal(b1-4)GlcNAc(b1-3)Gal(b1-4)GlcNAc(b1-2)[Gal(b1-4)GlcNAc(b1-3)Gal(b1-4)GlcNAc(b1-3)Gal(b1-4)GlcNAc(b1-3)Gal(b1-4)GlcNAc(b1-6)]Man(a1-6)[Gal(b1-4)GlcNAc(b1-3)Gal(b1-4)GlcNAc(b1-3)Gal(b1-4)GlcNAc(b1-3)Gal(b1-4)GlcNAc(b1-2)Man(a1-3)]Man(b1-4)GlcNAc(b1-4)[Fuc(a1-6)]GlcNAc
# Outline: as §1
# [23] = target: Gal(b1-4)GlcNAc(b1-6)GalNAc
# Outline: as §1
# [24] = target: Gal(b1-4)GlcNAc(b1-6)[Gal(b1-4)GlcNAc(b1-3)]GalNAc
# Outline: as §1
# [25] = target: Gal3S(b1-3)[Fuc(a1-4)]GlcNAc
# Outline: as §1
# Gal3S(b1-4)Glc6S = target: Gal3S(b1-4)Glc6S
# Outline: as §1
# Gal6S(b1-3)GlcNAc6S = target: Gal6S(b1-3)GlcNAc6S
# Outline: as §1
# [26] = target: GalNAc(b1-3)Gal(a1-6)Gal(b1-4)Glc
# Outline: as §1
# [27] = target: GalNAc(b1-4)GlcNAc(b1-3)GalNAc(b1-4)GlcNAc
# Outline: as §1
# Glc(b1-4)Glc = target: Glc(b1-4)Glc
# Outline: as §1
# GlcA(b1-3)GlcNAc = target: GlcA(b1-3)GlcNAc
# Outline: as §1
# [28] = target: GlcNAc(b1-2)[GlcNAc(b1-4)]Man(a1-3)[GlcNAc(b1-4)][GlcNAc(b1-2)[GlcNAc(b1-6)]Man(a1-6)]Man(b1-4)GlcNAc(b1-4)[Fuc(a1-6)]GlcNAc
# Outline: as §1
# GlcNAc(b1-3)Fuc = target: GlcNAc(b1-3)Fuc
# Outline: as §1
# [29] = target: GlcNAc(b1-3)Gal(b1-4)GlcNAc
# Outline: as §1
# [30] = target: GlcNAc(b1-3)[GlcNAc(b1-6)]Gal(b1-4)GlcNAc
# Outline: as §1
# [31] = target: Man(a1-3)[Man(a1-6)]Man(b1-4)GlcNAc(b1-4)GlcNAc
# Outline: as §1
# Man(a1-6)Man = target: Man(a1-6)Man
# Outline: as §1
# Man(b1-4)GlcNAc = target: Man(b1-4)GlcNAc
# Outline: as §1
# [32] = target: Neu5Ac(a2-3)Gal(b1-3)GlcNAc
# Outline: as §1
# [33] = target: Neu5Ac(a2-3)Gal(b1-3)[Neu5Ac(a2-6)]GalNAc
# Outline: as §1
# Neu5Ac(a2-3)Gal(b1-4)Glc = target: Neu5Ac(a2-3)Gal(b1-4)Glc
# Outline: as §1
# [34] = target: Neu5Ac(a2-3)Gal(b1-4)GlcNAc(b1-2)[Neu5Ac(a2-3)Gal(b1-4)GlcNAc(b1-6)]Man(a1-6)[Neu5Ac(a2-3)Gal(b1-4)GlcNAc(b1-2)Man(a1-3)][GlcNAc(b1-4)]Man(b1-4)GlcNAc(b1-4)GlcNAc
# Outline: as §1
# [35] = target: Neu5Ac(a2-6)Gal(b1-4)GlcNAc(b1-2)Man(a1-3)[GlcNAc(b1-2)Man(a1-6)]Man(b1-4)GlcNAc(b1-4)GlcNAc
# Outline: as §1
# [36] = target: Neu5Ac(a2-6)Gal(b1-4)GlcNAc(b1-3)Gal(b1-4)GlcNAc(b1-6)[Gal(b1-3)]GalNAc
# Outline: as §1
# [37] = target: Neu5Ac(a2-8)Neu5Ac(a2-3)Gal(b1-4)Glc
# Outline: as §1
# [38] = target: Neu5Gc(a2-6)Gal(b1-4)GlcNAc
# Outline: as §1
# [39] = target: Neu5Gc(a2-8)Neu5Gc(a2-6)Gal(b1-4)GlcNAc
# Outline: as §1
binder,measurement,setting,value
B1,glycan array binding signal (z-score),[1],-0.333
same,glycan array binding signal (z-score),[2],-0.208
same,glycan array binding signal (z-score),[3],-0.34
same,glycan array binding signal (z-score),[4],-0.457
same,glycan array binding signal (z-score),[5],-0.363
same,glycan array binding signal (z-score),Fuc(a1-2)Gal6S(b1-4)Glc,-1.48
same,glycan array binding signal (z-score),[6],0.694
same,glycan array binding signal (z-score),[7],-0.349
same,glycan array binding signal (z-score),[8],3.99
same,glycan array binding signal (z-score),[9],-1
same,glycan array binding signal (z-score),Gal(a1-3)Gal(b1-3)GlcNAc,3.45
same,glycan array binding signal (z-score),[10],-0.609
same,glycan array binding signal (z-score),[11],0.844
same,glycan array binding signal (z-score),[12],-0.334
same,glycan array binding signal (z-score),[13],1.75
same,glycan array binding signal (z-score),[14],1.19
same,glycan array binding signal (z-score),[15],3.42
same,glycan array binding signal (z-score),[16],1.39
same,glycan array binding signal (z-score),[17],-0.312
same,glycan array binding signal (z-score),[18],1.31
same,glycan array binding signal (z-score),[19],-0.584
same,glycan array binding signal (z-score),[20],0.188
same,glycan array binding signal (z-score),[21],-0.203
same,glycan array binding signal (z-score),[22],0.636
same,glycan array binding signal (z-score),[23],0.271
same,glycan array binding signal (z-score),[24],-0.195
same,glycan array binding signal (z-score),[25],-0.905
same,glycan array binding signal (z-score),Gal3S(b1-4)Glc6S,2.56
same,glycan array binding signal (z-score),Gal6S(b1-3)GlcNAc6S,10.9
same,glycan array binding signal (z-score),[26],2.84
same,glycan array binding signal (z-score),[27],-0.842
same,glycan array binding signal (z-score),Glc(b1-4)Glc,2.81
same,glycan array binding signal (z-score),GlcA(b1-3)GlcNAc,0.171
same,glycan array binding signal (z-score),[28],2.74
same,glycan array binding signal (z-score),GlcNAc(b1-3)Fuc,-0.923
same,glycan array binding signal (z-score),[29],0.2
same,glycan array binding signal (z-score),[30],-0.56
same,glycan array binding signal (z-score),[31],3.41
same,glycan array binding signal (z-score),Man(a1-6)Man,3.16
same,glycan array binding signal (z-score),Man(b1-4)GlcNAc,-0.283
same,glycan array binding signal (z-score),[32],-0.972
same,glycan array binding signal (z-score),[33],0.067
same,glycan array binding signal (z-score),Neu5Ac(a2-3)Gal(b1-4)Glc,-0.186
same,glycan array binding signal (z-score),[34],-0.305
same,glycan array binding signal (z-score),[35],-0.661
same,glycan array binding signal (z-score),[36],0.283
same,glycan array binding signal (z-score),[37],-0.26
same,glycan array binding signal (z-score),[38],0.007
same,glycan array binding signal (z-score),[39],-0.158
